hcDAF12 agonist = activates DAF-12 receptor from parasite H. contortus. HEK293 hcDAF-12 lit1-tk-luc reporter, luminescence; 0% DMSO, 100% Δ7-dafachronic acid. activation, % at 6.8 µM. 1.4% of 370,000 active;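 active means activation above the mean of all tested compounds plus 3 SD, cut at about 5.5% in these data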
ssDAF12 agonist = S. stercoralis DAF-12 activation, primary screen; activation, % at 6.8 µM; HEK293 ssDAF-12/GRIP1 lit1-tk-luc reporter, luminescence; % of 3 µM dafachronic acid response; AID 652126; 1% of 370,000 active;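 active means activation above the mean over all tested compounds plus 3 SD, cut at about 0.9% in these data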
DAX1 inh-1 = inhibits human nuclear receptor DAX1 | 0.99% of 340,000 active | HEK293 Gal4-DAX1 luciferase reporter, luminescence | inhibition, % at 6.75 µM | AID 504766 | P51843;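 active means inhibition above the mean over all tested compounds plus 3 SD, cut at about 4.2% in these data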;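 further: inhibition shows as a rise in luminescence from relieved DAX1 repression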
Target sequence (P51843 207-470 limits assumed): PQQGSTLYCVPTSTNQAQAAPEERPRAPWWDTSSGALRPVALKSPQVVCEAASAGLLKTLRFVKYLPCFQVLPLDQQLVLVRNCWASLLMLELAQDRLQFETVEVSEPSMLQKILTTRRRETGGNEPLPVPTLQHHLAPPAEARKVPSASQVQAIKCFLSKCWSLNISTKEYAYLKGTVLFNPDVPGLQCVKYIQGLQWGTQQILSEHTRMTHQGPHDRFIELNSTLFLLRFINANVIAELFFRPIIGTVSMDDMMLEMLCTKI
SMARCA2 activ = SMARCA2 function activation, primary screen. AID 652017. MG213 cells, MMTV-luciferase reporter, dexamethasone, overnight. activation, % at 9.1 µM. 1% of 370,000 active; in the data active means activation above about 7.8%
DAX1 inh-2 = inhibitors of DAX1 repression of SF-1 activated StAR promoter; inhibition, % at 6.8 µM; AID 652010; 1.1% of 370,000 active; HEK293T StAR-luciferase reporter, SF-1/DAX-1 repression relief;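 active means inhibition above the mean over all tested compounds plus 3 SD, cut at about 3.6% in these data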;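 further: higher inhibition means more luminescence from relief of DAX-1 repression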
hgDAF-12 ag = hgDAF-12 agonism, primary luciferase screen. AID 687014. activation, % at 6.8 µM. HEK293 GAL4-hgDAF12 UAS-luciferase reporter, agonist luminescence; normalized to butyrate control. 1.8% of 370,000 active;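 active means activation above a cutoff set at the mean of all screened compounds plus 3 SD, cut at about 10% in these data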
Each line names hits and unclear results; the compound was inactive in the other large screens. Rows were chosen to be rich in hits. Some 4.8% of all compounds tested hit in one or more screens of this group.

c1ccc(Sc2ccncc2)cc1	DAX1 inh-1 5.7
COCCCNC(=S)Nc1ccc(OC(F)F)cc1C	none
O=C(CSc1nc(=O)n(CCCN2CCOCC2)c2c1CCCC2)Nc1ccc(F)cc1F	none
CC(C)(C)OC(=O)C[C@@H]1C/C=C\C[C@@H](CC(=O)N(CCO)Cc2ccccc2)C(=O)NC[C@@H](c2ccccc2)OC1=O	none
CCc1c(C(=O)Nc2ccc(C)c(C)c2)[nH]c(C)c1C(C)=O	none
C/C(=N/Nc1ccccc1[N+](=O)[O-])c1ccc([N+](=O)[O-])cc1	hcDAF12 agonist 6.4
CC1(C)Oc2ccc(NC(=O)c3ccco3)cc2O1	hgDAF-12 ag 11.0
N/C(=N\OC(=O)c1cccc(Br)c1)c1ccc(Br)cc1	none
O=C(N(c1ccccn1)c1ccccn1)C12CC3CC(CC(Cl)(C3)C1)C2	hcDAF12 agonist 6.2
C=CCNC(=O)c1ccc2nc(Cc3ccc(OC)cc3)oc2c1	none
Cn1c(=O)c2c(-c3ccccc3)n(-c3ccccc3N)cc2n(C)c1=O	hgDAF-12 ag 12
COc1cc(C(=O)NCC(=O)N/N=C(\C)Cc2ccccc2)cc(OC)c1OC	none
COc1ccc2c(c1)OC[C@H]1[C@H]2N2C(=O)c3cc(Br)ccc3NC(=O)[C@@]2(C)[C@H]1c1ccccc1	none (no result: hcDAF12 agonist, ssDAF12 agonist, SMARCA2 activ, DAX1 inh-2, hgDAF-12 ag)
CCCNC(=O)CN1CCN(S(=O)(=O)c2ccc(Br)s2)CC1	none
NC(=O)C1CCN(C(=S)c2ccc(-c3ccc(Br)cc3)o2)CC1	hgDAF-12 ag 11.9 (no result: DAX1 inh-1)
O=C(OCc1ccc(Br)cc1F)c1cc2ccccc2oc1=O	none
O=C(Nc1nccs1)c1ccc(Cl)s1	none
Cc1noc(NS(=O)(=O)c2ccc(N/C=C/C(=O)c3ccc(F)cc3)cc2)c1C	none
O=C(N/N=C/c1ccncc1)c1ccc2c(c1)OCO2	hgDAF-12 ag 11
CCC(=O)Nc1nc2ccc(S(C)(=O)=O)cc2s1	none
Cc1cc(=O)n(-c2ccc3ccccc3n2)[nH]1	none
CC(C)=CCC/C(C)=C/C=N/NC(=O)c1cccc([N+](=O)[O-])c1	none
COc1ccc(C(CNC(=O)c2ccc(S(=O)(=O)Nc3ccccc3OC)cc2)N2CCCC2)cc1 (stereo not given)	DAX1 inh-2 4.2
Cc1cnc(NC(=O)COc2ccccc2)s1	hgDAF-12 ag 12
O=C(NC(=S)Nc1ccc(Oc2ccc(Cl)cc2)cc1)c1ccccc1	none
Cc1cc(C)cc(NC(=O)[C@H](Cc2c[nH]c3ccccc23)NC(=O)[C@@H]2Cc3ccccc3CN2)c1	hcDAF12 agonist 6.2
CCOC(=O)c1sc(NC(=O)c2ccc(=O)[nH]c2)nc1C	DAX1 inh-1 6.1
COc1cc(OC)cc(-c2nc(-c3cccs3)no2)c1	none
CC(C)c1ccc(NC(=O)Nc2nc(CN)cs2)cc1	hgDAF-12 ag 12 (no result: DAX1 inh-1)
CCOc1ccc(-c2noc(-c3ccncc3)n2)cc1OCC	none
CC(C)[C@@H]1CC[C@@H](C)C[C@H]1OC(=O)C[n+]1cc(-c2ccc(Cl)cc2)n2c1CCCCC2	none
N/C(=N/O)C(c1ccccc1)c1ccccc1	hcDAF12 agonist 5.8
Cc1cccc(C(=O)NC2CCN(S(=O)(=O)c3ccccc3F)CC2)c1	DAX1 inh-1 4.3
S=C(Nc1ccc(-c2nc3ccccc3[nH]2)cc1)Nc1cccnc1	hgDAF-12 ag 11
COCc1cc(=O)n2c([nH]c3ccccc32)c1C#N	ssDAF12 agonist 1.2
Cc1nc2ccccc2c2oc(C(=O)NCCN3CCN(C)CC3)cc12	hgDAF-12 ag 12
Cn1c(-c2ccccc2Br)n[nH]c1=S	hcDAF12 agonist 5.6
COc1ccc(NC(C)=O)cc1NC(C)C(=O)Nc1ccccc1F (stereo not given)	DAX1 inh-1 5.7
O=C(CSc1ncnc2c1oc1ccccc12)c1cccs1	none
COc1ccc(/C=C2\CCC(C3CCCC3)C2=O)cc1 (stereo not given)	none
CCCCCCCc1c(O)nc(SCC(=O)O)[nH]c1=O	DAX1 inh-1 5.1
CC(=O)Nc1nc(COc2ccccc2)cs1	hgDAF-12 ag 13
N/C(=N\OC(=O)C1CCCCC1)c1ccc(Br)cc1	none
C#CCOCCOCCOCCNc1nc(N2CCN(C(=O)[C@H](CCCCN)n3cc([C@@H](N)CC(N)=O)nn3)CC2)nc(N2CCN(C(=O)[C@H](CCCCN)n3cc([C@@H](N)CC(N)=O)nn3)CC2)n1	DAX1 inh-1 4.5
Cc1ccc(Oc2ccc(Cl)cc2NC(=O)c2ccc(F)cc2F)cc1	DAX1 inh-1 6.0
Cc1ccc(C)c(NC(=S)NC2CC3CCC(C2)N3Cc2ccco2)c1 (stereo not given)	ssDAF12 agonist 1.6
CC(C)(C)Nc1c2ccccc2nc2ccccc12	none
Cc1nc2ccc(S(=O)(=O)NCC(=O)N3CCc4ccccc43)cc2s1	ssDAF12 agonist 0.9
CCc1ccc2nc(N)sc2c1	DAX1 inh-1 6.4, hgDAF-12 ag 11
c1ccc2c(c1)-c1nc3ccccc3cc1C2N1CCCCC1 (stereo not given)	ssDAF12 agonist 1.4, DAX1 inh-2 4.2
O=c1[nH]c2c(s1)C=Nc1ccccc1N2	hcDAF12 agonist 6.2
CCC(=O)NC(c1ccccc1)c1c(OC(C)=O)ccc2ccccc12 (stereo not given)	none
C(=N\Nc1nnnn1-c1ccccc1)/c1ccncc1	none
COC(=O)c1c(NC(C)=O)sc2c1CCN(Cc1ccccc1)C2	none
Cc1ccc(S(=O)(=O)NCCNc2ccccc2[N+](=O)[O-])cc1	DAX1 inh-1 4.3
CC(C)c1ccc(/C=C/C2=NNC(=O)CC2)cc1	hgDAF-12 ag 11
Cc1cc(C(=O)Nc2ccc(N3CCOCC3)c(Cl)c2)c(C)o1	DAX1 inh-1 4.2
COc1ccc(C(=O)OCCc2sc[n+](CC(=O)c3ccccc3)c2C)cc1	DAX1 inh-1 4.5
COC(=O)c1ccc2nc(-c3ccccc3)c(Cc3ccccc3C(F)(F)F)n2c1	none (no result: DAX1 inh-1)
CCc1nc(CN(C)C(=O)C2CCC(=O)N(CCc3cccc(F)c3)C2)no1 (stereo not given)	none
COc1ccc(CN(CCN(C)C)Cc2ccccc2)c(OC)c1	none
NC(=S)Nc1nc2ccccc2[nH]c1=O	hcDAF12 agonist 5.8 (no result: DAX1 inh-1)
CC(=O)NC(=S)Nc1sc2c(c1C(N)=O)CCC(C)C2 (stereo not given)	DAX1 inh-1 5.0
COc1ccc(CCNC(=O)C2CCCN(S(=O)(=O)N3CCCCCC3)C2)cc1OC (stereo not given)	none
CCCSc1nnc2nc(C)cc(C)n12	DAX1 inh-1 4.7
Cc1ccc(-c2cc(C(=O)NN=Cc3ccc(F)cc3)[nH]n2)cc1C	hgDAF-12 ag 11 (no result: DAX1 inh-1)
CCOC(=O)C1(Cc2ccc(OC)cc2)CCN(C(=O)c2cc3ccccc3[nH]2)CC1	ssDAF12 agonist 0.9

Source: PubChem (The Scripps Research Institute Molecular Screening Center)
